PubChem BioAssay AID720650 (Broad Institute, 2013)
Unmarked numbers belong to inactive results. Activity calls are given as the source filed them. How the calls were made is not given here.

assay: C difficile toxins, biochemical counterscreen, UDPG substrate absence, confirmatory dose response (AID 720650); conditions: series mostly up to 19.5 µM; activity change, negative = inhibition: at the top concentration

| Structure (SMILES) | activity change, negative = inhibition | AC50 |
| --- | --- | --- |
| CCCNC(=O)Nc1ccc2c(c1)C(=O)N(C)[C@@H]1CC[C@H](CC(=O)NC3CCC3)O[C@H]1CO2 | -5.24% | – |
| O=C(CN1C(=O)NC2(CCCc3ccccc32)C1=O)NCc1cccs1 (stereo not drawn) | 12.2% | – |
| COc1cc(N=Nc2c(C)n(C)n(-c3ccccc3)c2=O)ccc1N | -7.35% | – |
| CCC(=Nc1ccccc1)C1=C(O)CCCC1=O | -6.94% | – |
| O=C(N[C@@H](Cc1c[nH]c2ccccc12)C(=O)O)C1CCN(S(=O)(=O)c2cccs2)CC1 | -4.14% | – |
| CCOc1ccccc1/C=C/c1onc(C)c1S(=O)(=O)N1CCC(C(=O)N2CCCCCC2)CC1 | -16.1% | – |
| Cc1ccc(-c2nc3ccc([N+](=O)[O-])cc3[nH]2)cc1 | – | 7.38 µM (active) |
| CN(C)c1ccc(/C=C/c2cccc[n+]2[O-])cc1 | -21.1% | – |
| C[C@H]1CN([C@@H](C)CO)S(=O)(=O)c2ccc(-c3ccncc3)cc2O[C@H]1CN(C)Cc1ccc(Oc2ccccc2)cc1 | -6.4% | – |
| C[C@H](CO)N1C[C@H](C)[C@@H](CN(C)C(=O)Nc2ccc(C(F)(F)F)cc2)Oc2ccc(NC(=O)C3CCCCC3)cc2C1=O | 2.5% | – |
| O=C(Cc1ccccc1)NNC(=S)NC(=O)c1cccnc1 | – | > 39 µM |
| Cc1ccc(S(=O)(=O)Oc2cccc(/C=N/Nc3ccc(C(=O)O)cc3)c2)cc1 | – | > 39 µM |
| CCOC(=O)c1ccc2ncc(-c3ccccc3)nc2c1 | 2.63% | – |
| C[C@H](CO)N1C[C@H](C)[C@@H](CN(C)C(=O)Nc2ccc(C(F)(F)F)cc2)Oc2c(cccc2N(C)C)C1=O | – | 19 µM (active) |
| O=C(C[C@H]1C[C@H]2c3cc(NC(=O)c4ccc5c(c4)OCO5)ccc3O[C@H]2[C@@H](CO)O1)NCc1cccc(F)c1 | -0.529% | – |
| COc1ccc(/C=C(/C#N)C(=O)Nc2ccc(O)cc2)cc1C(=O)O | – | 12.2 µM (active) |
| CCN(CC)CCNc1ccc(C)c2sc3ccc(O)cc3c(=O)c12 | – | 5.7 µM (active) |
| CC12CCC(=O)N1C(C(=O)OCc1c(Cl)cccc1Cl)CS2 (stereo not drawn) | -9.04% | – |
| CCN(CC)CCNC(=O)C1CCN(S(=O)(=O)c2c(C)noc2/C=C/c2ccccc2F)CC1 | -10.2% | – |

| Structure (SMILES) | activity change, negative = inhibition | AC50 |
| --- | --- | --- |
| NC(=O)NN=C1CC2CC1C1C=CCC21 (stereo not drawn) | -12.3% | – |
| Cc1ccnc(N2C(=O)c3ccccc3C2=O)c1 | 6.58% | – |
| CCCSc1nc2c([nH]1)c(=O)n(C)c(=S)n2C | -18.3% | – |
| O=C(NCCc1ccc(Cl)cc1)C1CCN(S(=O)(=O)c2ccc(Br)s2)CC1 | -4.2% | – |
| C[C@@H]1CN([C@@H](C)CO)C(=O)c2c(c3ccccc3n2C)-c2ccccc2CO[C@@H]1CN(C)C | -5.57% [at 21 µM] | – |
| Nc1cc(N)cc(C(=O)OCC(=O)Nc2cc(S(=O)(=O)N3CCCCC3)ccc2Cl)c1 | -5.99% | – |
| COC(=O)CN1C(C)=Nc2ccc(Br)cc2C1c1ccccc1 (stereo not drawn) | -11.4% | – |
| Cc1nc2ccccn2c1-c1ccnn1S(=O)(=O)c1ccc(F)cc1 | -14.9% | – |
| O=C(O)c1ccc(-c2nnc(-c3ccccc3)o2)cc1 | -16.1% | – |
| O=[N+]([O-])c1cc(Br)ccc1NS(=O)(=O)c1ccccc1 | – | > 39 µM |
| COc1cc2[nH]c(=S)nc(NCCC(C)C)c2cc1OC | -22.8% | – |
| Cc1ccc(C(=O)Nc2scc(-c3ccccc3)c2C(=O)O)cc1 | – | 9.56 µM (active) |
| CC(=O)NC(Cc1ccccc1)C(=O)Oc1ccc2ccccc2c1 (stereo not drawn) | -8.77% | – |
| Nc1ncc(S(=O)(=O)c2ccc([N+](=O)[O-])cc2)s1 | -5.28% | – |
| NS(=O)(=O)c1ccc(CCNC(=O)c2ccc(CS(=O)(=O)c3ccc(Br)cc3)o2)cc1 | -7.18% | – |
| COc1cc(/C=N/NC(=O)c2c(C)nc3ccc(Cl)cn23)cc(OC)c1OC | -0.562% | – |
| O=C(NC(=S)Nc1ccc(N2CCOCC2)cc1)c1ccccc1 | -9.02% | – |
| COc1ccccc1C=C1SC(=S)NC1=O | -7.14% | – |
| Cc1cccc(/C=C/c2onc(C)c2S(=O)(=O)N2CCC(C(=O)NC(C)(C)C)CC2)c1 | -5.61% | – |
